The results in this text go back to PubChem BioAssay (EPA / NIEHS).

Usually AC50 stands for the concentration at which the activity in the assay is half-maximal.

Activity calls are given as the source filed them. Rule for the calls: active = hit-call score of the fitted dose curve at least 0.9, where 1 is the maximum; inactive = score below 0.9.

Chain of Nuclear respiratory factor 1 (Homo sapiens) (Q16656 whole entry, looked up): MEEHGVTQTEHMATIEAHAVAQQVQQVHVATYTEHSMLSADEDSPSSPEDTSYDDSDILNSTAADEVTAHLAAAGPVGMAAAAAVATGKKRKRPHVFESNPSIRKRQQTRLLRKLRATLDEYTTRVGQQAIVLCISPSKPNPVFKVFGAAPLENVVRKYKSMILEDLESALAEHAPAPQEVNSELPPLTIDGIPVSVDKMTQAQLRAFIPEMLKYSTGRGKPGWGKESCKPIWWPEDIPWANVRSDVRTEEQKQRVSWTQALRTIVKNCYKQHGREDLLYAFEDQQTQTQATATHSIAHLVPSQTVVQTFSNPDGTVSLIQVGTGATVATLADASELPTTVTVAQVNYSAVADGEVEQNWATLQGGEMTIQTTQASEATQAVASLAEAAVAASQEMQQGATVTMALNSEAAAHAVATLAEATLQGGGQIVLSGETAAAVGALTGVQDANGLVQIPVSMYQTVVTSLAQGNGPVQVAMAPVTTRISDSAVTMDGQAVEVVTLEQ

This assay concerns the target Nuclear respiratory factor 1 (Homo sapiens) (UniProt Q16656). Nature of the assay: ATG_NRF1_CIS: Attagene CIS-FACTORIAL HepG2 Assay for human Nuclear Respiratory Factor 1 (NRF1) Orphan Gene (AID 2282987). Conditions: HepG2 NRF1 cis-element reporter, Attagene multiplex; actives raise or lower the signal. The method, then:
ATG_CIS is a cell-based, multiplexed-readout assay that uses HepG2, a human liver cell line, with measurements taken at 24 hours after chemical dosing in a 24-well plate.ATG_NRF1_CIS is one of 52 assay component(s) measured or calculated from the ATG_CIS assay. It is designed to make measurements of mRNA induction, a form of inducible reporter, as detected with fluorescence intensity signals by Reverse transcription polymerase chain reaction (RT-PCR) and Capillary electrophoresis technology.Data from the assay component ATG_NRF1_CIS was analyzed into 1 assay endpoint. This assay endpoint, ATG_NRF1_CIS, was analyzed with bidirectional fitting relative to DMSO as the negative control and baseline of activity. Using a type of inducible reporter, measures of mRNA for gain or loss-of-signal activity can be used to understand the reporter gene at the transcription factor-level as they relate to the gene NRF1. Furthermore, this assay endpoint can be referred to as a primary readout, because this assay has produced multiple assay endpoints where this one serves a reporter gene function. To generalize the intended target to other relatable targets, this assay endpoint is annotated to the dna binding intended target family, where the subfamily is nuclear respiratory factors.
Human liver HepG2 cells are transiently transfected with multiple reporter transcription units (MRTUs) in 6-well plates using FuGene 6 reagent (Roche; 3 ml FuGene/1 mg DNA). The MRTU constructs are regulated by a cis-regulating element (promoter). […] A major difference between the CIS and TRANS system is that in CIS activities of endogenous TFs are measured, whereas the TRANS assay evaluates changes in activities of exogenous, chimeric NR-Gal4 proteins. […] At the end of 24 hour incubation, total RNA was isolated using TriZol reagent (Invitrogen). The isolated RNA is then reverse-transcribed using oligo(dT) primer and Mo-MLV reverse transcriptase (Invitrogen) with DNAse I (Ambion) treatment for 30 min. The one-tenth of the produced cDNA was amplified by PCR using Taq DNA polymerase (Invitrogen) and two reporter sequence-specific primers. The PCR products were fluorescently labeled by primer extension with 6-arboxyfluorescein (6-FAM) 5'-labeled reporter sequence-specific primer (2 min at 95 C, 20 s at 68 C and 10 min at 72 C) and these products were digested with 5U of HpaI (New England Biolabs) for 2h at 37 C. The fragments were purified using Qiaquick PCR columns (Qiagen), analyzed on an ABI 3130xL genetic analyzer (Applied Biosystems) with peak positions identified by using a set of X-rhodamine (ROX)-labeled MapMarker1000 molecular weight standards (BioVentures). The raw capillary electrophoresis data was processed using Attagraph software (Attagene).
As for `COC(=O)c1ccccc1N`, the result was inactive. As for `CCCCCCCCCCCCCN1CC(C)OC(C)C1` (stereo not given), the result was inactive. The same measure, in the same setting: under `CO[C@@H]1[C@H](OC(=O)NC(=O)CCl)CC[C@]2(CO2)[C@H]1[C@@]1(C)O[C@@H]1CC=C(C)C` stands “inactive”; under `CN(C)c1ccccc1`, “inactive”. As for `O=[N+]([O-])C(Br)(CO)CO`, the concentration at half-maximal activity (AC50) was 162 µM (active). Regarding `O=C(O)C1C2CCC(O2)C1C(=O)O` (stereo not given), the molecule was classed as inactive. With `Oc1ccc2ccc3cccc4ccc1c2c34`, the call was inactive. In the case of `CN(C)[C@@H]1C(=O)C(C(N)=O)=C(O)[C@@]2(O)C(=O)C3=C(O)c4c(O)cccc4[C@@](C)(O)[C@H]3C[C@@H]12`, the molecule was called inactive. On to `Cc1ccc(N=C=O)cc1N=C=O`, for which the molecule was called inactive.

In the case of `Nc1cc(Cl)cc(C(=O)O)c1Cl`, the outcome was inactive. Consider `Cc1cccc(N)c1N`, for which the molecule was called inactive.

Regarding `C[C@]12C=CC3=C4CCC(=O)C=C4CC[C@H]3[C@@H]1CC[C@@H]2O`, the result was inactive. As for `Nc1ccc(Cl)cc1N`, the molecule was called inactive.

Turning to `Nc1ccc(Cc2ccc(N)cc2)cc1`, the call was inactive. Regarding `Cn1cc(-c2ccccc2)c(=O)c(-c2cccc(C(F)(F)F)c2)c1`, the AC50 is 100 µM (active). Consider `COP(=S)(OC)SCN1C(=O)c2ccccc2C1=O`, for which the outcome was inactive. Regarding `COC(=O)Nc1nc2ccccc2[nH]1`, the call was inactive.

As for `CC(C)N(Cc1ccccc1)C(=O)C(C)(C)C`, the molecule was called inactive. On the same count and under the same terms, with `CCCCCCCCOC(=O)c1ccc(C(=O)OCCCCCCCC)c(C(=O)OCCCCCCCC)c1` the entry was “inactive”.

On to `Cc1cc(N=Nc2ccccc2C)ccc1N`, for which the molecule was called inactive. On to `OCCCBr`, for which the call was inactive. For the molecule `c1ccc2c(c1)-c1cccc3cccc-2c13`, the molecule was classed as inactive. Turning to `C=CCc1ccc2c(c1)OCO2`, the molecule was classed as inactive. In the case of `OCCOCCO`, the molecule was classed as inactive.

Turning to `c1ccc(C2CO2)cc1` (stereo not given), the outcome was inactive.

In the case of `CN(C)C(=O)Nc1ccc(Cl)cc1`, the result was inactive. As for `Clc1ccccc1Cl`, the outcome was inactive.

`CCNS(=O)(=O)C(F)(F)C(F)(F)C(F)(F)C(F)(F)C(F)(F)C(F)(F)C(F)(F)C(F)(F)F`: the molecule was classed as inactive. Consider `CCCCOC(=O)c1ccccc1C(=O)OCc1ccccc1`, for which the result was inactive. Still for that read-out and setting: with `[Cl-].[Cl-].[Hg+2]` the entry was “inactive”; with `CC(C)(C)OOC(=O)c1ccccc1`, “inactive”. For `ClCCOCCCl`, the molecule was called inactive. Regarding `O=C(N[C@H](c1ccccc1)[C@@H]1CN2CCC1CC2)c1c(Cl)ccc(C(F)(F)F)c1Cl`, the result was inactive. Consider `O=C1CCCO1`, for which the molecule was classed as inactive. In the case of `CC(C)(C)C(O)(CCc1ccc(Cl)cc1)Cn1cncn1` (stereo not given), the call was inactive.

In the case of `N#CC(Br)(Br)C(N)=O`, the call was inactive. Consider `CC(C)(O)c1cnn2c(-c3ccc(F)c(-c4c(F)cccc4C#N)c3)cnc2n1`, for which the half-maximal activity concentration (AC50) was 8.4 µM (active). In the case of `[O-][Cl+]O`, the outcome was inactive. For the molecule `Cc1ccc(N)c(N)c1`, the outcome was inactive. For `CCC12COCN1COC2`, the call was inactive.
